The values below come from the emibetuzumab library of Makowski et al. (2022).

This is one part of the list. No count for the full screen is at hand.

The chains are these.
B1: VH:VL chains; a variant is named by its letters at X, in order (parent)
chain 1: QVQLVQSGAEVKKPGASVKVSCKASGYTFTDYXMHWVRQAPGQGLEWMGXVNPNXXXTTYNQKFEGRVTMTTDTSTSTAYMELRSLRSDDTAVYYCARXNXLDXWGQGTTVTVSS
chain 2: DIQMTQSPSSLSASVGDRVTITCSVSSSVSSIYLHWYQQKPGKAPKLLIYSTSNLASGVPSRFSGSGSGTDFTLTISSLQPEDFATYYCQVYSGYPLTFGGGTKVEIK

Variants of B1 are the subject of the assay. Nature of the assay: yeast display scFab, FACS + sequencing. Conditions: with MET. Put shortly: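 Heavy-chain CDR mutant scFab yeast surface library, enriched by two magnetic rounds on HGFR-Fc-coated Protein A beads and then by FACS. Cells were labelled with 1 nM HGFR-Fc in PBSB with 1% milk and anti-Myc for 3 h at room temperature, and the top 50% antigen-positive cells were gated. Round-3 sorted and input populations were deep sequenced in two replicates. Antigen binding call: positive if a sequence occurred in both antigen-positive samples, negative if it occurred only in input.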
Turning to VGTKGDAA, the antigen binding call was “no binding”.

Take DEGGGSSA: the antigen binding call is given as “no binding”.

On to DATGGAVA, for which the antigen binding call is “no binding”.

In the case of FRGGGAVA, the antigen binding call is listed as “binds”.

As for FRGGGSAA, the antigen binding call is recorded as “binds”.

On to FRGRDDWA, for which the antigen binding call is “no binding”.

For FRGGGSWA, the antigen binding call is “binds”.

Turning to FRGTGSWA, the antigen binding call is reported as “no binding”.

As to FRTGGAVA, the antigen binding call is “binds”.

STGTSDVF: the antigen binding call is recorded as “no binding”.

DAKEGDGV: the antigen binding call is recorded as “no binding”.

Regarding FAEGASSS, the antigen binding call is given as “no binding”.

For the variant FRTRDSSS, the antigen binding call is listed as “binds”.

FRTRDSAA: the antigen binding call is recorded as “binds”.

For the variant FRGGSSAA, the antigen binding call is reported as “binds”.

For the variant DRGGSSAA, the antigen binding call is “no binding”.

Regarding AARADSLS, the antigen binding call is reported as “no binding”.

Take FRGRAAVD: the antigen binding call is reported as “binds”.

FRGRDSSF: the antigen binding call is “binds”.

For the variant FRGRDFAD, the antigen binding call is given as “no binding”.

On to FRGRDDVF, for which the antigen binding call is reported as “no binding”.

Turning to FRGRDYGD, the antigen binding call is listed as “no binding”.

Turning to FRGRDAVF, the antigen binding call is on record as “binds”.

For DRGRDDVF, the antigen binding call is recorded as “no binding”.

Take FRGRDAVD: the antigen binding call is “binds”.

As to FRGRDYGF, the antigen binding call is given as “no binding”.

With SAEKDDGS, the antigen binding call was “no binding”.

For the variant DARGGAGA, the antigen binding call is recorded as “no binding”.

Regarding VGEKGDGV, the antigen binding call is reported as “no binding”.

On to SEKEGDAA, for which the antigen binding call is recorded as “no binding”.

In the case of YRGKGFVV, the antigen binding call is on record as “binds”.

YRGKGFVA: the antigen binding call is listed as “binds”.

In the case of YRGRGFLV, the antigen binding call is “binds”.

Consider SRGRGFVA, for which the antigen binding call is reported as “no binding”.

Consider YRGRGFVA, for which the antigen binding call was “binds”.

For FRGRGFVA, the antigen binding call is on record as “no binding”.

With VTTKSAVA, the antigen binding call is reported as “no binding”.

Consider DRRKAFSA, for which the antigen binding call is on record as “no binding”.

For the variant VEEEGDAA, the antigen binding call is recorded as “no binding”.

As to VAGGDDVA, the antigen binding call is on record as “no binding”.

With VEGTGDWD, the antigen binding call is “no binding”.

As for VRGRGFVV, the antigen binding call is “binds”.

On to VATKGFVV, for which the antigen binding call is given as “no binding”.

YRGRGFVV: the antigen binding call is reported as “binds”.

For the variant VRARGFVV, the antigen binding call was “binds”.

With YRGKGYVV, the antigen binding call is on record as “binds”.

Turning to VRGKAFVV, the antigen binding call is reported as “no binding”.

Regarding VRAGADVV, the antigen binding call is reported as “no binding”.

Consider FEKEADAF, for which the antigen binding call is given as “no binding”.

Turning to ATTGSASF, the antigen binding call was “no binding”.

DAETAAAA: the antigen binding call is “no binding”.

Turning to SRGRGAWS, the antigen binding call is recorded as “binds”.

For the variant STGTGSGA, the antigen binding call is reported as “no binding”.

Consider SRGRDAWA, for which the antigen binding call is listed as “no binding”.

With SRGRGAVS, the antigen binding call was “binds”.

For the variant DAGRGAVS, the antigen binding call is “no binding”.

On to SRGRGSGA, for which the antigen binding call is “binds”.

Consider SRGRGVGA, for which the antigen binding call is given as “no binding”.

Consider SRGRGAWA, for which the antigen binding call is “binds”.

For VETGNDLV, the antigen binding call is reported as “no binding”.

On to STGTGYVF, for which the antigen binding call was “no binding”.

As for AAKEGALV, the antigen binding call is on record as “no binding”.

For AKGRADVY, the antigen binding call was “no binding”.

As for YARETAGV, the antigen binding call was “no binding”.

On to DRAGDDGD, for which the antigen binding call is recorded as “no binding”.

For DRGRDDVD, the antigen binding call was “no binding”.

YKRGDDLV: the antigen binding call was “no binding”.

As for YRRGDDGD, the antigen binding call is reported as “binds”.

Turning to YRGRDDGD, the antigen binding call is “binds”.

Take YTEGDDGD: the antigen binding call is on record as “no binding”.

Turning to YKRGDDGD, the antigen binding call is “binds”.

On to DRRGDDGA, for which the antigen binding call is listed as “no binding”.

Consider VRGRDDGV, for which the antigen binding call is “no binding”.

Turning to AEGGTDVV, the antigen binding call is “no binding”.

As for SREAADAV, the antigen binding call was “no binding”.

Turning to VKATAVAV, the antigen binding call is listed as “no binding”.

Take VKERGDAV: the antigen binding call is “no binding”.

With VKTGGSWV, the antigen binding call is on record as “no binding”.

SKGRSDGV: the antigen binding call was “no binding”.

VKARGAGS: the antigen binding call is recorded as “binds”.

On to VKARGSGV, for which the antigen binding call is listed as “binds”.

On to VAARGFGS, for which the antigen binding call is “no binding”.

VKAGGAGS chain 1 G44D: the antigen binding call is “no binding”.

As to VEGGGSGV, the antigen binding call was “no binding”.

Take VKEGGAVV: the antigen binding call is listed as “no binding”.

With VKTGGAVV, the antigen binding call was “binds”.

As for VKGRSDGV, the antigen binding call was “binds”.

For the variant VKGRADGV, the antigen binding call is “no binding”.

With VGARNSGV, the antigen binding call was “no binding”.

For the variant SEGTGSSV, the antigen binding call is “no binding”.

Turning to DGGKNAGV, the antigen binding call is listed as “no binding”.

Turning to DTGTGDAA, the antigen binding call was “no binding”.

Turning to DKAGGAGV, the antigen binding call is on record as “no binding”.

On to YKARGAGV, for which the antigen binding call was “binds”.

As for YKTGDDGV, the antigen binding call is listed as “no binding”.

In the case of VKARSAGV, the antigen binding call is listed as “no binding”.

For YKKRGAGV, the antigen binding call is “binds”.

Regarding YKTGGAGV, the antigen binding call is given as “binds”.

In the case of YEKETAGV, the antigen binding call is listed as “no binding”.

As for VKGESAGV, the antigen binding call is “no binding”.

On to VKARGAGV, for which the antigen binding call is “binds”.

On to YKGEGDGV, for which the antigen binding call is “no binding”.

In the case of YKTGGDGV, the antigen binding call is listed as “no binding”.

Consider YKTKSDGV, for which the antigen binding call was “no binding”.

With FEAESYGV, the antigen binding call is reported as “no binding”.

As for FKAGSSGV, the antigen binding call is given as “no binding”.

Turning to FKATTSGA, the antigen binding call was “no binding”.

On to FKARGSGV, for which the antigen binding call is “binds”.

In the case of VAGTDAGA, the antigen binding call is on record as “no binding”.

As to SREGGFAA, the antigen binding call is listed as “no binding”.

Take YRRRGVAA: the antigen binding call is reported as “binds”.

Consider YRRGSFAA, for which the antigen binding call is listed as “binds”.

With YRRRGYAA, the antigen binding call was “binds”.

For the variant SRKGGDAA, the antigen binding call is listed as “no binding”.

Take YRRRGDAA: the antigen binding call is reported as “binds”.

As for VGGGASGV, the antigen binding call is “no binding”.

With FTGRAYGF, the antigen binding call is “no binding”.

For the variant VAGRSDLV chain 1 R67H, the antigen binding call is on record as “no binding”.

As for DAKEGAGD, the antigen binding call was “no binding”.

Consider VTGEDDWD, for which the antigen binding call is given as “no binding”.

On to VGGGNAGD, for which the antigen binding call is “no binding”.

With YREGGFAA, the antigen binding call is “no binding”.

For YRRRGAAA, the antigen binding call is listed as “binds”.

On to YRRRGFAA, for which the antigen binding call is listed as “binds”.

YRRRGYVA: the antigen binding call is recorded as “binds”.

Turning to YRRRGAVA, the antigen binding call is listed as “binds”.

Turning to VRAGADVY, the antigen binding call is “no binding”.

Regarding YGETGDSV, the antigen binding call is given as “no binding”.

Take FTETGFGA: the antigen binding call is listed as “no binding”.

Regarding YRRRGFVA, the antigen binding call was “binds”.

As for FRERGSAD, the antigen binding call is “binds”.

On to YRERGAAD, for which the antigen binding call was “binds”.

Take YRERGSAD: the antigen binding call is given as “binds”.

As to YAEGDAAD, the antigen binding call is recorded as “no binding”.

For the variant YRERDSAD, the antigen binding call is “no binding”.

VRERGSAD: the antigen binding call is reported as “binds”.
